According to PubChem BioAssay (NCI):
Where “and” joins values, the source holds several entries; their conditions need not be identical. Equal entries are not always repeated. This is part of a sample that, as a whole, favours compounds with a hit. Of some 79,000 tested, about 15% had one in any assay. Some compounds were tested as several samples or in several runs, with calls that do not always agree. Calls of active or inactive are those of the source. No stated cut-off is given here; in the data, active means growth inhibition above about 70%; inactive means the rest.

Legend:
[1] = NCI Yeast Anticancer Drug Screen. Data for the rad52 strain (AID 147);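 further: 0% = growth of vehicle-treated control cultures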; conditions: S. cerevisiae rad52 mutant growth inhibition, stronger effect = higher value
Summary of the method: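 Measured: yeast growth inhibition. System: strain with a defined DNA damage repair alteration. Reference: vehicle-treated control cultures.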

[2] = NCI Yeast Anticancer Drug Screen. Data for the wt1 strain (AID 149);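 further: 0% = growth of vehicle-treated wt1 cultures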; conditions: S. cerevisiae wt1 strain (SPY 50644) growth inhibition, stronger effect = higher value
Summary of the method: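 Compounds are added to wt1 yeast cultures. Growth is then measured. Inhibition is expressed relative to vehicle-treated controls.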

[3] = NCI Yeast Anticancer Drug Screen. Data for the rad50EPP+ strain (AID 151);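 further: 0% = growth of vehicle-treated control cultures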; conditions: S. cerevisiae rad50 mutant strain, stronger effect = higher value
Summary of the method: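 One strain with a rad50 alteration (rad50EPP+) was compound-treated, its growth then compared to that of vehicle controls.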

[4] = NCI Yeast Anticancer Drug Screen. Data for the mgt1 strain (AID 153); conditions: S. cerevisiae mgt1 mutant growth inhibition, stronger effect = higher value
Summary of the method: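 After exposure of the mgt1 yeast mutant to compound, growth was measured and reported as inhibition compared with vehicle controls.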

[5] = NCI Yeast Anticancer Drug Screen. Data for the rad50 strain (AID 155);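 further: 0% = growth of vehicle-only cultures of the same strain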; conditions: S. cerevisiae rad50 strain growth inhibition, stronger effect = higher value
Summary of the method: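 Inhibition values express reduced yeast growth in compound-treated cultures relative to vehicle-treated controls.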

[6] = NCI Yeast Anticancer Drug Screen. Data for the mec2-1 strain (AID 157); conditions: S. cerevisiae mec2-1 strain, stronger effect = higher value
Summary of the method: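 Test agents were screened against the mec2-1 yeast strain, with defined DNA repair or cell cycle alteration. Growth was scored as inhibition against vehicle-only controls.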

[7] = NCI Yeast Anticancer Drug Screen. Data for the rad14 strain (AID 159);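 further: 0% = growth of vehicle-treated control cultures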; conditions: S. cerevisiae rad14 strain growth inhibition, stronger effect = higher value
Summary of the method: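 A mutant yeast strain defective in DNA damage repair is treated with compound; inhibition of its growth is scored against untreated, vehicle-exposed cultures.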

[8] = NCI Yeast Anticancer Drug Screen. Data for the sgs1 mgt1 strain (AID 161);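 further: 0% = growth of cultures given vehicle only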; conditions: S. cerevisiae sgs1 mgt1 strain, stronger effect = higher value
Summary of the method: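 Test agents were incubated with a DNA-repair-mutant yeast strain. Growth was then read and compared against vehicle-treated controls.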

[9] = NCI Yeast Anticancer Drug Screen. Data for the CLN2oe strain (AID 163);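 further: 0% = growth of vehicle-only control cultures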; conditions: S. cerevisiae CLN2oe strain, stronger effect = higher value
Summary of the method: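 Here, growth inhibition in a cell-cycle-altered yeast strain after compound exposure was quantified against vehicle control growth.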

[10] = NCI Yeast Anticancer Drug Screen. Data for the cln2 rad14 strain (AID 165);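 further: 0% = growth equal to vehicle treated cultures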; conditions: S. cerevisiae cln2 rad14 strain, stronger effect = higher value
Summary of the method: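 Growth of compound-exposed yeast (cln2 rad14 genotype) measured and expressed as inhibition relative to vehicle.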

[11] = NCI Yeast Anticancer Drug Screen. Data for the bub3 strain (AID 167); conditions: S. cerevisiae bub3 mutant strain, stronger effect = higher value
Summary of the method: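 Steps: expose the mutant yeast strain to compound; grow alongside vehicle-treated cultures; measure growth; express inhibition against the vehicle cultures.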

[12] = NCI Yeast Anticancer Drug Screen. Data for the wt2 strain (AID 169);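 further: 0% = growth of vehicle-treated yeast cultures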; conditions: S. cerevisiae wt2 strain growth inhibition, stronger effect = higher value
Summary of the method: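 Genetically defined yeast strains from a DNA-repair/cell-cycle panel were used. Compound-exposed yeast growth was measured, and the inhibition was calculated relative to vehicle treatment.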

[13] = NCI Yeast Anticancer Drug Screen. Data for the mlh1 strain (AID 171);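 further: 0% = growth of vehicle-treated control cultures of the same strain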; conditions: S. cerevisiae mlh1 strain growth inhibition, stronger effect = higher value
Summary of the method: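 Here the genetically defined yeast mutant is grown with each compound, and the extent to which its growth falls below that of vehicle-exposed cells is reported.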

[14] = NCI Yeast Anticancer Drug Screen. Data for the sgs1 strain (AID 173);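 further: 0% = growth of vehicle-only control cultures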; conditions: S. cerevisiae sgs1 mutant, stronger effect = higher value
Summary of the method: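 Relative growth inhibition, referenced to vehicle, was determined in a yeast strain with a defined alteration affecting DNA damage repair or cell cycle control after compound exposure.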

[15] = NCI Yeast Anticancer Drug Screen. Data for the mlh1 rad18 strain (AID 175); conditions: S. cerevisiae mlh1 rad18 strain growth inhibition, stronger effect = higher value
Summary of the method: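 In this whole-cell yeast screen, a strain with altered DNA damage repair is challenged with compound, and its growth is measured against matched vehicle-treated controls.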

[16] = NCI Yeast Anticancer Drug Screen. Data for the rad18 strain (AID 177); conditions: S. cerevisiae rad18 mutant growth inhibition, stronger effect = higher value
Summary of the method: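 Screen uses a yeast strain with a defined lesion in DNA damage repair; compound effect is read as loss of growth compared to untreated vehicle cultures.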

[17] = at 5.0 µM (retest, dose inferred, filed as 0.5)
[18] = at 50.0 µM (retest, dose inferred, filed as 5.0)

Measured: growth inhibition

O=C1Nc2ccc(Br)cc2C1=Nc1ccc2c(c1)OCO2
inactive: [1]; at 1.2 µM 10% | [1]; at 3.7 µM 8% | [1]; at 11.0 µM 3% | [1]; at 33.0 µM 10% | [1]; at 100.0 µM 2% | [2]; at 1.2 µM -12% | [2]; at 3.7 µM -3% | [2]; at 11.0 µM -12% | [2]; at 33.0 µM -12% | [2]; at 100.0 µM 2% | [3]; at 1.2 µM -34% | [3]; at 3.7 µM -37% | [3]; at 11.0 µM -45% | [3]; at 33.0 µM -35% | [3]; at 100.0 µM -48% | [4]; at 1.2 µM -9% | [4]; at 3.7 µM -32% | [4]; at 11.0 µM -15% | [4]; at 33.0 µM -15% | [4]; at 100.0 µM -30% | [5]; at 1.2 µM -29% | [5]; at 3.7 µM -26% | [5]; [17] 47% | [5]; at 11.0 µM -27% | [5]; at 33.0 µM -27% | [5]; [18] 60% | [5]; at 50.0 µM -9.9% | [5]; at 100.0 µM -10% | [6]; at 1.2 µM -59% | [6]; at 3.7 µM -27% | [6]; [17] 41% | [6]; at 11.0 µM -54% | [6]; at 33.0 µM -58% | [6]; [18] 56% | [6]; at 50.0 µM -5.95% | [6]; at 100.0 µM -40% | [7]; at 1.2 µM -38% | [7]; at 3.7 µM -29% | [7]; at 11.0 µM -32% | [7]; at 33.0 µM -21% | [7]; at 100.0 µM -33% | [8]; [17] -12% | [8]; [18] 8% | [8]; at 50.0 µM 9.4% | [9]; at 1.2 µM 13% | [9]; at 3.7 µM 15% | [9]; at 11.0 µM 16% | [9]; at 33.0 µM 17% | [9]; at 100.0 µM 21% | [10]; [17] 32% | [10]; [18] 26% | [10]; at 50.0 µM 7.55% | [11]; at 1.2 µM -26% | [11]; at 3.7 µM -22% | [11]; [17] 30% | [11]; at 11.0 µM -17% | [11]; at 33.0 µM 2% | [11]; at 50.0 µM 52.5% | [12]; at 1.2 µM 0% | [12]; at 3.7 µM -21% | [12]; at 11.0 µM -22% | [12]; at 33.0 µM -34% | [12]; at 100.0 µM -27% | [13]; at 1.2 µM -8% | [13]; at 3.7 µM -13% | [13]; at 11.0 µM -24% | [13]; at 33.0 µM -30% | [13]; at 100.0 µM -27% | [14]; at 1.2 µM -31% | [14]; at 3.7 µM -21% | [14]; at 11.0 µM -30% | [14]; at 33.0 µM -37% | [14]; at 100.0 µM -27% | [15]; [17] 33% | [15]; [18] 54% | [15]; at 50.0 µM 6.7%
active: [11]; [18] 73% | [11]; at 100.0 µM 86%

Cc1cc(N(CCOS(C)(=O)=O)CCOS(C)(=O)=O)ccc1C=Nc1ccc(-c2nc(Cc3ccccc3)sc2C)cc1
84.2% (active) and 37% (inactive): [11]; at 50.0 µM
97% (active) and 46% (inactive): [6]; [18]
97% (active) and 43% (inactive): [15]; [18]
active: [1]; at 11.0 µM 84% | [1]; at 33.0 µM 92% | [1]; at 100.0 µM 96% | [2]; at 33.0 µM 90% | [2]; at 100.0 µM 98% | [3]; at 100.0 µM 92% | [4]; at 33.0 µM 90% | [4]; at 100.0 µM 98% | [5]; at 11.0 µM 71% | [5]; at 33.0 µM 93% | [5]; at 100.0 µM 97% | [6]; at 11.0 µM 72% | [6]; at 33.0 µM 93% | [6]; at 100.0 µM 98% | [7]; at 11.0 µM 80% | [7]; at 33.0 µM 96% | [7]; at 100.0 µM 96% | [8]; at 50.0 µM 85.5% and 85.9% | [9]; at 33.0 µM 91% | [9]; at 100.0 µM 97% | [11]; at 33.0 µM 89% | [11]; at 100.0 µM 98% | [12]; at 33.0 µM 92% | [12]; at 100.0 µM 98% | [13]; at 33.0 µM 92% | [13]; at 100.0 µM 97% | [14]; at 33.0 µM 94% | [14]; at 100.0 µM 98% | [15]; at 50.0 µM 77% | [16]; at 3.7 µM 73% | [16]; at 11.0 µM 90% | [16]; at 33.0 µM 94% | [16]; at 100.0 µM 98%
86.2% (active) and 27.1% (inactive): [10]; at 50.0 µM
95% (active) and 49% (inactive): [5]; [18]
78% (active) and -3% (inactive): [15]; [17]
inactive: [1]; at 1.2 µM 9% | [1]; at 3.7 µM 52% | [2]; at 1.2 µM -29% | [2]; at 3.7 µM -10% | [2]; at 11.0 µM 28% | [3]; at 1.2 µM 1% | [3]; at 3.7 µM -19% | [3]; at 11.0 µM 10% | [3]; at 33.0 µM 37% | [4]; at 1.2 µM -24% | [4]; at 3.7 µM 4% | [4]; at 11.0 µM 55% | [5]; at 1.2 µM 12% | [5]; at 3.7 µM 23% | [5]; [17] 44% and 1% | [5]; at 50.0 µM 52.9% | [6]; at 1.2 µM -26% | [6]; at 3.7 µM 4% | [6]; [17] 40% and -3% | [6]; at 50.0 µM 49.3% | [7]; at 1.2 µM 3% | [7]; at 3.7 µM 38% | [8]; [17] 23% and 3% | [8]; [18] -12% and 43% | [9]; at 1.2 µM 23% | [9]; at 3.7 µM 0% | [9]; at 11.0 µM 57% | [10]; [17] 29% and 0% | [10]; [18] -12% and 35% | [11]; at 1.2 µM -32% | [11]; at 3.7 µM -38% | [11]; [17] 16% and -2% | [11]; at 11.0 µM 25% | [11]; [18] -14% and 55% | [12]; at 1.2 µM -12% | [12]; at 3.7 µM 10% | [12]; at 11.0 µM 48% | [13]; at 1.2 µM -32% | [13]; at 3.7 µM -15% | [13]; at 11.0 µM 46% | [14]; at 1.2 µM 3% | [14]; at 3.7 µM 15% | [14]; at 11.0 µM 66% | [16]; at 1.2 µM 41%
